For the experiment, the system named is SKOV3. Briefly: Confirmatory qHTS for gynecologic anti-cancer compounds from libraries of approved drugs and bioactive compounds. Also: nearly all actives have a fitted effect of over 55% in size. As to conditions: gynecologic cancer cell panel viability, ATPlite luminescence, 48 h; series mostly up to 57.6 µM. Summed up:
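Cells (1,000/well) plated 16 h, then exposed 48 h at 37 °C to 11 concentrations (1:3) from 57.5 uM to 0.977 nM. Viability by ATPlite luminescence after 15 min; IC50 derived, with HEK 293T used for selectivity index.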

Drawing on PubChem BioAssay AID1345085 (National Center for Advancing Translational Sciences (NCATS), 2018), this text covers outcome for five compounds.

Each structure is given as a SMILES string. Inconclusive results are not listed. Active and inactive are the calls of the source. Calls follow the shape of the dose curve; as a rule, active = well fitted cell-killing curve with a large enough effect; inconclusive = small, poorly fitted or top-dose-only effect, or effect the other way; inactive = no such curve, though single readings can be large or run the other way.

Consider `CCOc1ccccc1-n1c(C(C)N2CCN(C(=O)COc3ccc(Cl)cc3)CC2)nc2ccccc2c1=O` (stereo not given), for which the compound was called inactive.

Turning to `C=C(C)[C@H]1Cc2c(ccc3c2O[C@@H]2COc4cc(OC)c(OC)cc4[C@@H]2C3=O)O1`, the outcome was inactive.

Consider `CCC(=O)O[C@H]1CC[C@H]2[C@@H]3CCC4=CC(=O)CC[C@]4(C)[C@H]3CC[C@]12C`, for which the compound was called inactive.

In the case of `O=C(O)Cc1ccccc1`, the compound was classed as inactive.

For `C[C@]12CC[C@H]3[C@@H](CCC4=CC(=O)CC[C@@H]43)[C@@H]1CC[C@@H]2OC(=O)CCc1ccccc1`, the compound was classed as inactive.
